Compound activity from PubChem.
IP6K1 inh: Primary qHTS assay for small molecule inhibitors of Inositol hexaphosphate kinase 1 (IP6K1) | Inositol hexakisphosphate kinase 1 (Homo sapiens), Q92551 | IP6K1 kinase, ADP-Glo luminescence, 2 h; stronger effect = lower value | activity change, % (series mostly up to about 58 µM) | 0.81% of 140,000 active | AID 1645851, 2021; in the data active means activity change below about -25%
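ADP-Glo luminescence measures ADP made by human IP6K1 during a 2 h RT reaction with ATP/IP6 (mix at 1.3 mM/130 uM); top library doses 57.5 and 19.1 uM final.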
SNCA expr inhib: Primary qHTS assay for inhibitors of alpha-synuclein gene (SNCA) expression; HEK-293 SNCA-luciferase knock-in, luminescence, 24 h; Potency, µM (highest dose often 57.2 µM), actives largely listed as inhibitors; 0.17% of 140,000 active; further: nearly all actives have a fitted effect of over 45% in size
KDM5B inhibitor: Primary screen for KDM5B Histone Demethylases FDH-coupled qHTS. Lysine-specific demethylase 5B (Homo sapiens), Q9UGL1. KDM5B demethylase, FDH-coupled NADH fluorescence (FDH is formaldehyde dehydrogenase). Potency, µM (doses to about 57.7 µM), usual class: inhibitors. 2.6% of 220,000 active. AID 1347165, 2019; further: nearly all actives have a fitted effect of over 70% in size
Target sequence (Q9UGL1 whole entry, looked up): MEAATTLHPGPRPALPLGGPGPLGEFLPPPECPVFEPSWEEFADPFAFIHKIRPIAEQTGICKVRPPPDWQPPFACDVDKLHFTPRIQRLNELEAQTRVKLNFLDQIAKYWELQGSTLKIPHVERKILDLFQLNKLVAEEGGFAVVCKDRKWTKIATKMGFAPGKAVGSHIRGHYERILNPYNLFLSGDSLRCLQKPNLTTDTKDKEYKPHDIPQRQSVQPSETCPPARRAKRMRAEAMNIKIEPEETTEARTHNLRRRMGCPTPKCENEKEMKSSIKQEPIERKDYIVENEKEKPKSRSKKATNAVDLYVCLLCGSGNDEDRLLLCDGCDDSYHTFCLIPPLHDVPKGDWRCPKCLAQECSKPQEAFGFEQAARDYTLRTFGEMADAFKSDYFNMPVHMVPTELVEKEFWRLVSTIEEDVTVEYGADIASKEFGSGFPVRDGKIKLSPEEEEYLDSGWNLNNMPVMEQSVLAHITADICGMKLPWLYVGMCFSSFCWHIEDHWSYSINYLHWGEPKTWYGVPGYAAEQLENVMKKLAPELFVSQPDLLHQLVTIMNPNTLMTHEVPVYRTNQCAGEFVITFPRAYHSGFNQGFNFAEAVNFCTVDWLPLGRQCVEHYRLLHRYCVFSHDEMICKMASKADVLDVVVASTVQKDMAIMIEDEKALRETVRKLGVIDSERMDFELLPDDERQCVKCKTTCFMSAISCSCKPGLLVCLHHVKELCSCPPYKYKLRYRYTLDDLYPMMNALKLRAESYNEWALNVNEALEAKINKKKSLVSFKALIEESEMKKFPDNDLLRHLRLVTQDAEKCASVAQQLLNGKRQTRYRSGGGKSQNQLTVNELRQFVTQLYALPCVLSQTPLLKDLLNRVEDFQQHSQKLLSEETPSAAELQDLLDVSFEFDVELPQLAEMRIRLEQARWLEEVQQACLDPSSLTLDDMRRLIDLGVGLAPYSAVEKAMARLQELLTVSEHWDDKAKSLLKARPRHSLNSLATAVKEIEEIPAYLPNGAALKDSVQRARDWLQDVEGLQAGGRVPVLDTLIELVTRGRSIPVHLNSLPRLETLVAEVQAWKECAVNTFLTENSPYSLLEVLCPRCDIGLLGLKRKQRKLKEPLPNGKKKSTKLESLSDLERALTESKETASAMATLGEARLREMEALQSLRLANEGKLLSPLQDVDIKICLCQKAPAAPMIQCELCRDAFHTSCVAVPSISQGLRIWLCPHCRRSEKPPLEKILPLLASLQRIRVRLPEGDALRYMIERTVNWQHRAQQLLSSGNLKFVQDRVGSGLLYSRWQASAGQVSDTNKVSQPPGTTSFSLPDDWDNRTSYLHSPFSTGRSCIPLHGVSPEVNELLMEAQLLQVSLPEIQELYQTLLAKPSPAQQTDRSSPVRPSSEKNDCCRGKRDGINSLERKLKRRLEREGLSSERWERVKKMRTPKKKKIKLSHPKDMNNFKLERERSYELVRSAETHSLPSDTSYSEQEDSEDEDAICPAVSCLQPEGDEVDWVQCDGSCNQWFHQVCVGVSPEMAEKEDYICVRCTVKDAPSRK
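Measured: NADH fluorescence change, 30 min, RT. System: KDM5BΔAP 200 nM final, H3K4me3 peptide, α-KG, Fe(II), ascorbate, NAD⁺ plus FDH, pH 7.5 HEPES. Compounds: titrated, 10 min pre-incubation with enzyme.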
HEK293 viab: GF-AFC viability counterscreen for inhibitors of alpha-synuclein gene (SNCA) expression; HEK-293-SNCA-luc viability, GF-AFC fluorescence, 24 h; Potency, µM (highest dose often 57.1 µM), hits mostly cytotoxic; 0.12% of 150,000 active; further: nearly all actives have a fitted effect of over 30% in size
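HEK-293-SNCA-luc cells (1500/well) plated 24 h, then exposed 24 h to a dilution series; GF-AFC added 30 min at 37C, fluorescence 405/540 nm; normalised to medium-only and DMSO wells, Hill fit.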
A number is an active result; [ ] = another dose, or the depositor's remark. This is a sample that favours compounds with a hit; in the whole collection about 3% have one here. Unless noted, the call rests on the fitted dose curve; in most records, active means well fitted curve in the direction sought with a large enough effect; inconclusive means small, poorly fitted or top-dose-only effect, or another doubt; inactive means no such curve, though single readings can be large; an effect the other way counts as inactive or inconclusive.

Screening O=C(c1ccn[nH]1)N1CC=C(c2cnc3cnc(-c4ccccc4)cn23)CC1 returned IP6K1 inh inactive, SNCA expr inhib inactive, KDM5B inhibitor inconclusive and HEK293 viab inactive.
`O=C(NCc1cccc(Cl)c1)c1nc2cccnc2n(Cc2ccccc2)c1=O` gave IP6K1 inh inactive, SNCA expr inhib inactive and HEK293 viab inactive.
For Cc1ccccc1CN1CCc2nc(C(=O)Nc3ccccc3)oc2CC1 the results were IP6K1 inh inactive, SNCA expr inhib inactive, KDM5B inhibitor 28.2µM and HEK293 viab inactive.
For CNC(=O)c1cccc(-c2cnc(Nc3ccc(F)c(Cl)c3)c3c2CCO3)c1 the results were IP6K1 inh inactive, SNCA expr inhib inactive, KDM5B inhibitor 35.5µM and HEK293 viab inconclusive.
For COc1cccc(-c2cccc(C(=O)N3CCN(C(=O)c4cccc(Cl)c4)CC3)c2)c1 the results were IP6K1 inh inactive, SNCA expr inhib inactive and HEK293 viab inactive[12.5 µM].
For CNC(=O)c1cc(C2CC2)nc2c1c(C1CCCN(C(=O)c3ccc(OC)cc3)C1)nn2C (stereo unspecified) the results were IP6K1 inh inactive.
For O=C(NCC(F)F)C1CCCN(c2nccc(Nc3ccccc3F)n2)C1 (stereo unspecified) the results were IP6K1 inh inactive, SNCA expr inhib inactive and HEK293 viab inactive[12.5 µM].
Screening O=C(NC1CCCCC1)c1ccc2nnc(C3CCCC3)n2c1 returned IP6K1 inh inactive, SNCA expr inhib inactive and HEK293 viab inactive.
Cc1ccc2nc(CO[C@H]3CN(c4ccc(C#N)cn4)C[C@H]3F)[nH]c2c1 was read as IP6K1 inh inactive, SNCA expr inhib inactive, KDM5B inhibitor 18µM and HEK293 viab inactive.
For C=CCO[C@@H]1C[C@H]2C(=O)Nc3ccc(-c4ccccc4)cc3C(=O)N2C1 the results were IP6K1 inh inactive, SNCA expr inhib inactive, KDM5B inhibitor inactive and HEK293 viab inactive.
CN1Cc2ccc(Nc3ccccc3)nc2C(C)(C(=O)NCc2ccc3c(c2)OCO3)C1 (stereo unspecified) was read as IP6K1 inh inactive, SNCA expr inhib inactive, KDM5B inhibitor 39.8µM and HEK293 viab inactive.
Screening CC(C)n1cc2cc(C(=O)NCc3cccnc3)sc2c1 returned IP6K1 inh inactive, SNCA expr inhib inactive, KDM5B inhibitor 25µM and HEK293 viab inactive.
Screening Cc1ccc2c(C(=O)N3CCCCCC3)cc(NC(=O)C3CC3)cc2n1 returned IP6K1 inh inactive, SNCA expr inhib inactive, KDM5B inhibitor 28.2µM and HEK293 viab inactive.
Screening O=C1CCN(C[C@@H](O)COCc2ccccc2)c2ccc(F)cc2CN1Cc1ccccc1 returned IP6K1 inh inactive.
Screening COc1cccc(-c2cccc(C(=O)N3CCN(C(=O)Nc4ccccc4)CC3)c2)c1 returned IP6K1 inh inactive, SNCA expr inhib inactive and HEK293 viab inactive[12.5 µM].
Cc1cnc(C)c(N2CCC(COc3cnc4c(ccn4CC(N)=O)c3)CC2)n1 was read as IP6K1 inh inactive, SNCA expr inhib inconclusive, KDM5B inhibitor 35µM and HEK293 viab inactive.
Screening C[C@H](C(=O)N1CCOCC1)C1CC[C@@]2(C)Cc3sc(-c4ccccc4)nc3[C@@H](C)[C@@H]2[C@H]1O (stereo partly specified) returned IP6K1 inh inactive, SNCA expr inhib 3.16µM, KDM5B inhibitor inconclusive and HEK293 viab inactive.
`CC(C)c1noc(-c2cccn3c(CNC(=O)c4c(F)cccc4Cl)nnc23)n1` gave IP6K1 inh inactive, SNCA expr inhib inactive, KDM5B inhibitor 15.8µM and HEK293 viab inactive.
For Cc1ccc(-c2cccc(CN3CCCC(NC(=O)c4ccccc4C)C3)c2)cc1Cl (stereo unspecified) the results were IP6K1 inh inactive, SNCA expr inhib inconclusive and HEK293 viab inactive.
Screening COc1ccc(CCNC(=O)c2nc3sccn3c2-c2ccncc2)cc1 returned IP6K1 inh inactive, SNCA expr inhib inactive and HEK293 viab inactive.
For COc1ccc(-c2cc(C(=O)NCCc3cnc[nH]3)c3c(c2)N(C)CCO3)cc1OC the results were IP6K1 inh inactive, SNCA expr inhib inactive, KDM5B inhibitor 32µM and HEK293 viab inactive.
For CC(C)n1cc2cc(C(=O)NCc3cnccn3)sc2c1 the results were IP6K1 inh inactive, SNCA expr inhib inactive, KDM5B inhibitor 16µM and HEK293 viab inactive.
Screening COc1cccc(CNC(=O)[C@@H]2CCCN2C(=O)c2cccc(-c3ccccc3OC)c2)c1 returned IP6K1 inh inactive, SNCA expr inhib inactive and HEK293 viab inactive[12.5 µM].
Screening CC(C)CCN1CCC2(CC1)OC(=O)N(Cc1ccc(O)cc1)C2(C)c1ccccc1 (stereo unspecified) returned IP6K1 inh inactive, SNCA expr inhib inactive, KDM5B inhibitor inactive and HEK293 viab inactive.
Screening Cc1cccc(-c2[nH]ncc2CNC(=O)c2cccc(N(C)C)c2)c1 returned IP6K1 inh inactive, SNCA expr inhib inactive, KDM5B inhibitor 28µM and HEK293 viab inactive.
`COc1ccc(C=CC(=O)Nc2ccccc2C(=O)O)cc1OC` gave SNCA expr inhib 1.52µM and HEK293 viab inactive.
`C#CCNC(=O)c1ccc(-c2ccc(OC)nn2)cc1Cl` gave IP6K1 inh inactive.
For Cc1ccc(NC(=O)c2nc3sccn3c2-c2ccc(C(F)(F)F)cc2)cc1 the results were IP6K1 inh inactive, SNCA expr inhib inactive and HEK293 viab inactive.
For CCCNC(=O)CCCN1C(=O)CCn2nc(-c3cccn3C)cc21 the results were IP6K1 inh inactive, SNCA expr inhib inactive, KDM5B inhibitor inactive and HEK293 viab inactive.
`COc1ccc(OCC(O)CN2CCN(c3ncccn3)CC2)cc1` (stereo unspecified) gave KDM5B inhibitor inactive.
Cc1ccc(-c2ccnc(N3CCC(N(C)Cc4ccon4)CC3)n2)c(C)n1 was read as IP6K1 inh inactive, SNCA expr inhib inactive, KDM5B inhibitor inconclusive and HEK293 viab inactive.
`CS(=O)(=O)c1cnc(NC2CCCC2)nc1C1CCCNC1` (stereo unspecified) gave IP6K1 inh inactive, SNCA expr inhib inactive, KDM5B inhibitor inactive and HEK293 viab inactive.
Screening Cc1noc(-c2cccs2)c1C(=O)NC1CCc2ccccc21 (stereo unspecified) returned IP6K1 inh inactive, SNCA expr inhib inactive, KDM5B inhibitor 28.2µM and HEK293 viab inactive.
COc1ccc(C(=O)N[C@@H]2CCC[C@@H]2C(=O)NCCc2ccccn2)cn1 was read as IP6K1 inh inactive, SNCA expr inhib inactive, KDM5B inhibitor inactive and HEK293 viab inconclusive.
For CC(=O)N1CCCC2(C1)CN(C)c1ccc(C(=O)NC(C)C)cc12 (stereo unspecified) the results were IP6K1 inh inactive, SNCA expr inhib inactive, KDM5B inhibitor 35.5µM and HEK293 viab inactive.
